In PubChem BioAssay (Tox21) one finds Potency data, which are given here for 40 compounds.

SMILES strings stand for the structures. Results filed as inconclusive are left out. Where a call stands in place of a potency, no number is given. The source made the active and inactive calls. Calls come from the whole dose curve; as a rule, active = well fitted cell-killing curve with a large enough effect in the repeat runs; inconclusive = weak or mixed curves, or effect the other way; inactive = flat fitted curve, though single readings scatter.
Potency is the fitted concentration of half-maximal effect.

This experiment in a line: cAMP Responsive Elements (CRE) small molecule agonists, cell-based qHTS assay: qHTS cell viability counter screen (AID 2060914).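 Note: viability read after 3 h of compound exposure; nearly all actives have a fitted effect of over 50% in size.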 As to conditions: CRE-bla HEK293T viability, CellTiter-Glo luminescence, 5 h; series mostly up to 92.4 µM. An excerpt:
National Center for Advancing Translational Sciences [NCATS]
Division of Preclinical Innovation [DPI]
U.S. Environmental Protection Agency [EPA]
National Institutes of Environmental Health Sciences [NIEHS]
National Toxicology Program [NTP]
U.S. Food and Drug Administration [FDA]
CREB (cyclic-AMP Responsive Element Binding Protein) is a cellular transcription factor. It binds to certain DNA sequences called cAMP Responsive Elements (CRE) and regulates the transcription of the genes. […] This cell line can be used to find agonists/antagonists of the cyclic AMP signaling pathway. The activation of the report gene under culture conditions can be detected by fluorescence intensity. This cell line has been used to screen the Tox21 10K compound library to identify agonists that induce oxidative stress. The cytotoxicity of the Tox21 compound library against the CRE-bla cell line was tested in parallel by measuring the cell viability using CellTiter-Glo assay (Promega, Madison, WI) in the same wells.
Tox21 Assay Protocol Summary:
CRE-bla Hek 293T cells were suspended in assay medium (DMEM containing 10% dialyzed FBS, 0.1 mM NEAA, 1 mM sodium pyruvate and 25 mM HEPES) and dispensed at 2,000 cells/5 uL /well into 1536-well black wall/clear bottom plates using a Multidrop Combi (ThermoFisher Scientific, Waltham, MA) dispenser. After the assay plates were incubated at 37 C/5% CO2 for 18 hrs, 23 nL of compounds dissolved in DMSO, positive controls or DMSO only was transferred to the assay plate by a pintool workstation (Kalypsys, San Diego, CA). After the plates were incubated at 37 C/5% CO2 for 3 hrs, 1 uL of LiveBLAzer B/G FRET substrate (Invitrogen, Carlsbad, CA) was added to each well using Bioraptr Flying Reagent Dispenser (FRD, Aurora Discovery, San Diego, CA). The plates were incubated at room temperature for 2 h, then fluorescence intensities were measured using an Envision plate reader (PerkinElmer, Shelton, CT) at Excitation 405nm, Emission 460nm and 530nm. The % activity was determined from the ratio of 460nm/530nm. For cell viability readout that measures cytotoxicity, 4 uL /well of CellTiter-Glo reagent was added into the assay plates using Bioraptr FRD. After 30 min incubation at room temperature, the luminescence intensity in the assay plates was measured using a ViewLux (PerkinElmer, Shelton, CT) plate reader.
Take `COCCc1ccc(OCC(O)CNC(C)C)cc1` (stereo not given): the Potency entry was “inactive”.
As for `COC[C@H](c1ccc(C(F)(F)F)cc1)N1CCN(C2(C)CCN(C(=O)c3c(C)ncnc3C)CC2)C[C@H]1C`, the Potency entry is “inactive”.
Consider `COc1cc(Cl)ccc1Cl`, for which the Potency entry was “inactive”.
As for `Cc1ccc(N(C)C)cc1`, the entry is “inactive”.
As for `Cc1c(C(C)C)c(=O)n(-c2ccccc2)n1C`, the entry is “inactive”.
For the compound `CN(C)CCOC(c1ccc(Cl)cc1)c1ccccn1` (stereo not given), the Potency result was “inactive”.
The entry for `C=CCCC=C` is “inactive”.
As for `CN1CCOC(c2ccccc2)c2ccccc2C1` (stereo not given), the entry is “inactive”; as for `CC/C=C\CCCCO`, “inactive”.
As for `COc1ccccc1NC(=O)c1cc2ccccc2cc1O`, the figure is 30.6 µM (active); as for `O=C1CCCCC1C1CCCCC1` (stereo not given), “inactive”; as for `Oc1ccccc1-c1nnco1`, “inactive”.
In the case of `CN(C)CCC(c1ccc(Cl)cc1)c1ccccn1` (stereo not given), the Potency result is “inactive”.
The entry for `NCc1ccccc1` is “inactive”.
The entry for `Cn1cccc1` is “inactive”; for `c1coc(Cn2cccc2)c1` it is “inactive”; for `Cc1occc(=O)c1OC(=O)C(C)C` it is “inactive”.
On to `Cc1ccc(S(N)(=O)=O)cc1`, for which the Potency result is “inactive”.
As for `O=C(CCCl)NCc1ccccc1`, the entry is “inactive”.
For `O=C1CCCc2c1cc1ccc3cccc4ccc2c1c34`, the Potency result is “inactive”.
The entry for `CCCCCCCCCCCCCCCCCCO` is “inactive”; for `CC(=O)c1ccc(S(=O)(=O)NC(=O)NC2CCCCC2)cc1` it is “inactive”; for `Cc1cc(C)nc(NS(=O)(=O)c2ccc(N)cc2)n1` it is “inactive”.
The entry for `C/C=C/C=C/CO` is “inactive”; for `CCCC(CC)CCCCCCCN` (stereo not given) it is “inactive”.
The entry for `C=C(C)c1ccccc1` is “inactive”; for `C[N+](C)(C)CCOC(N)=O` it is “inactive”; for `OC1CCCCC1c1ccccc1` (stereo not given) it is “inactive”.
With `O=C(O)COc1ccc2ccccc2c1`, the Potency result is “inactive”.
As for `CC/C(=C(/c1ccc(O)cc1)c1ccc(OCCN(C)C)cc1)c1ccccc1`, the entry is “inactive”.
In the case of `c1ccc(CNCc2ccccc2)cc1`, the Potency entry was “inactive”.
As for `CCCCCCCCS(=O)C(C)Cc1ccc2c(c1)OCO2` (stereo not given), the entry is “inactive”; as for `C=CC(=O)OCCOc1ccccc1`, “inactive”; as for `O=C(Nc1ccc(Cl)cc1)Nc1ccc(Cl)c(Cl)c1`, “inactive”.
As for `NC(=O)NNc1ccccc1`, the entry is “inactive”; as for `OC(CCN1CCCCC1)(c1ccccc1)c1ccccc1`, “inactive”; as for `CC(C)[C@H](N)C(=O)OCCOCn1cnc2c(=O)[nH]c(N)nc21`, “inactive”.
The entry for `COC(=O)C1=C(C)NC(C)=C(C(=O)OC)C1c1ccccc1[N+](=O)[O-]` is “inactive”; for `C=CC(=O)OCCCCCCOC(=O)C=C` it is “inactive”; for `CCc1cccc(O)c1` it is “inactive”.
